High-throughput results deposited in PubChem BioAssay by ICCB-Longwood Screening Facility, Harvard Medical School.
Vaccinia pol inh: blocks vaccinia virus processive DNA synthesis; in vitro processive DNA synthesis, absorbance read-out; hits give low values; normalized absorbance, % (concentration not given with the values); hit rate 0.94% among 46,000; AID 493162; in the data active = normalized absorbance mostly below about 85%, no sharp cut-off; inactive = mostly above about 86%
* marks the source's active call; other numbers are inactive results. The entries come from a sample that favours hits as a whole.

SMILES	Vaccinia pol inh
O=C(O)c1cc(-c2ccco2)nc2ccc(Br)cc12	86.8
NC(Cc1ccccc1F)C(=O)O (stereo unspecified)	99.4
CCCCC(CC)CN=C(N)NC(N)=NCCCCCCN=C(N)NC(N)=NCC(CC)CCCC (stereo unspecified)	27.1*
Cc1cc(N2C(=O)c3c(c(C)n(C)c3C)C2C(=O)NC2CCC(C)CC2)ccc1Br (stereo unspecified)	108.6
NC(=O)c1cc[n+](CC2=C(C(=O)O)N3C(=O)C(NC(=O)C(c4ccccc4)S(=O)(=O)[O-])C3SC2)cc1 (stereo unspecified)	83.3*
CC(=O)n1c(=O)n(C(C)=O)c2ccccc21	89.1
CN(C)C(=S)SCC(=O)Nc1ccc(Cl)c(C(F)(F)F)c1	99.4
COC(=O)c1ccc2nc(NC(=O)Cc3ccccc3)sc2c1	111.8
CCC(N=c1cc(-c2ccc(OC)cc2)oc2ccc(C)cc12)C(=O)O (stereo unspecified)	97.9
Cc1ccccc1NC1CC(C)Nc2c(C)cccc21 (stereo unspecified)	99.8
Cc1ccc2oc(=O)c3cc(C(=O)N4CCN(c5ccc(F)cc5)CC4)sc3c2c1	101.0
O=C(Cc1cccc2ccccc12)N1CCN(Cc2ccccc2)CC1	101.9
O=C(O)c1ccc2[nH]c3c(c2c1)CSCC3	88.6
CCSc1ncc(Cl)c(C(=O)Nc2ccc(S(=O)(=O)N3CC(C)OC(C)C3)cc2)n1 (stereo unspecified)	99.9
CN1/C(=C\C=C2C(=O)c3ccccc3C2=O)Sc2ccccc21	103.8
NS(=O)(=O)c1ccc(Cl)cc1Sc1ccccc1C(=O)O	85.6
CC1CCCC(C)N1CCNc1nc2ccccc2c2nc(-c3ccccc3)nn12 (stereo unspecified)	58.9*
Fc1ccc(Nc2nc3ccc(F)cc3s2)cc1	81.5
N#CC(C#N)=C(Nc1ccc(Br)cc1)SCc1ccc(F)cc1	86.4
CCc1ccc2nc(N3CCC(C(=O)NCCc4ccccc4)CC3)sc2c1	101.0
CCOC(=O)c1cnc2ccccc2c1NCCO	94.6
O=C1NC(=O)N(c2ccccc2)C(=O)/C1=C/c1ccco1	99.8
N#CC1=C(N)Oc2nc[nH]c(=O)c2C1c1ccncc1 (stereo unspecified)	96.7
Clc1ccc2nc(N3CCCCC3)nc(-c3ccccc3)c2c1	100.2
CCOC(=O)c1c(NC(=O)CCN2CCOCC2)sc(C)c1-c1ccccc1	81.8
SMILES	Vaccinia pol inh
CCC(=O)Nc1ccc2nc(-c3ccccc3)[nH]c2c1	97.7
Clc1ccccc1-c1nnc2cccc(Cl)n12	99.9
Fc1cccc(CSCc2c(F)cccc2Cl)c1	108.4
Oc1ccc(N=c2cc(-c3ccccc3)oc3ccc(Cl)cc23)cc1	98.0
c1ccc(-c2nc3cc(NCc4cccnc4)ccc3o2)cc1	100.2
COc1ccc2cc(S(=O)(=O)n3nnc4ccccc43)ccc2c1	100.2
S=C(Nc1ccccc1)Nc1nc2ccccc2n1Cc1ccc(Cl)cc1	96.8
Cc1oc2c(C)c(O)c(CN(C)C)cc2c(=O)c1Oc1ccccc1F	102.5
COC(=O)c1ccc(Nc2ccccc2)cc1	102.1
CC(=S)/C=C1\Sc2ccccc2N1C	100.8
CSc1nc2ccc3nc(NC(=O)c4ccccc4Cl)sc3c2s1	100.0
Cc1ccc(O)cc1	100.3
NNc1ccc(Br)cc1	54.0*
CN(C)S(=O)(=O)c1ccc(C(=O)Nc2nccs2)cc1	96.9
O=C(NCCCN1CCCC1)c1cc2c(Cl)nc3ccccc3c2s1	32.7*
CCN(CC)S(=O)(=O)c1cc(C(=O)Nc2ccccc2C)ccc1C	100.0
O=C(O)COc1ccc2c(-c3ccccc3)cc(=O)oc2c1	102.3
CCn1c2ccccc2n2cc(-c3ccccc3)nc12	94.2
O=C(Cn1cnc2sc(-c3ccccc3)cc2c1=O)c1cccs1	93.9
CN1CCN(CCNC(=O)c2cc3c(=O)n(C)c4ccccc4c3n2C)CC1	62.0*
COC(=O)c1cccc(NC(=O)c2ccccc2C(=O)O)c1	99.8
Cc1nnc(SCc2ccc(F)cc2Cl)c2cc3occc3n12	71.7*
CCN(CC)c1ncnc2c1[nH]c1ccc(C)cc12	99.9
Nc1ccccc1SCC(=O)N1CCc2ccccc21	78.7*
CC(C)(C)c1nc(S(=O)(=O)c2ccccc2)c(NCc2ccccc2)o1	100.4
SMILES	Vaccinia pol inh
O=C(Nc1ccnc(-c2cccnc2)n1)c1cccc(C(F)(F)F)c1	108.1
CCCn1c(CNC(=O)c2cc(OC)c(OC)c(OC)c2)nc2ccccc21	107.5
O=C(O)CCN=C1NC(=O)CS1	106.8
CN(C)c1ccc(C2=CC=CC(=C3C=CC(=[N+](C)C)C=C3)O2)cc1	39.3*
Clc1ccc2oc(-c3ccccc3)cc(=NCCN3CCOCC3)c2c1	96.1
CN1CCc2c(-c3cccs3)nc(OCc3ccccc3Br)c(C#N)c2C1	45.9*
COC(=O)CNC(=O)c1cc2c(=O)[nH]c3ccccc3c2s1	97.1
COC(=O)C(NC(=O)Nc1ccccc1)C(C)C (stereo unspecified)	100.9
O=C(CCn1c(=O)sc2ccccc21)n1c(=O)sc2ccccc21	95.5
CCN=C1S/C(=C\c2cn(CC(=O)Nc3cccc(C)c3)c3ccccc23)C(=O)N1CC	98.4
N#CC(C#N)=C(N)SCc1ccccc1	115.0
O=C1c2ccccc2-c2n[nH]c(=O)c3ccc(N4CCOCC4)c1c23	99.4
CC1(C)C=C(/C=C/c2ccccc2F)NC(=S)N1	100.1
CCNc1cc(N)[n+](CC)c2n[nH]c(/N=C/c3cc(Cl)cc(Cl)c3O)c12	69.0*
O=C(NC(c1ccccc1)c1ccccc1)c1ccco1	101.2
Cc1cccnc1NC(=O)NC(C)(C(F)(F)F)C(F)(F)F	100.0
Oc1nc2ccccn2c1-c1c(O)nc2ccccn12	97.7
Fc1ccccc1CN1CCN(c2cccc3[nH]ccc23)CC1	90.9
Cc1cc(C)n(C(=O)c2ccc(NC(=O)C3CCCCC3)cc2)n1	96.6
CCOc1ccc(NC(=O)c2sc(C)c(CC(=O)Nc3ccc(Cl)cc3)c2O)cc1	80.4*
CC1CCN(CCCNC(=O)c2cc3c(=O)n(C)c4ccccc4c3s2)CC1	58.7*
CCOC(=O)c1c(NC(C)=O)sc(Br)c1-c1ccc(C)cc1	89.0
Cc1ccc2c(c1)C(c1ccccc1)N(C(=O)C1CC1)CC(=O)N2 (stereo unspecified)	88.5
Cc1cccc(CN2CCN(C(=O)CC(C)C)CC2)c1	59.3*
Cc1ccnc(NC(=O)c2cccs2)c1	99.9
SMILES	Vaccinia pol inh
Cc1ccc(C)c(SCC(=O)NC(C)C(c2ccccc2)N2CCOCC2)c1 (stereo unspecified)	94.0
C=CCn1c2ccc(Br)cc2c2n[nH]c(=S)nc21	99.8
C=CCOC(=O)c1c(N)oc2c(-c3ccccc3)c3c(C(=O)OCC=C)c(N)oc3cc12	100.1
CC(C)(CO)NCC(O)Cn1c2ccccc2c2ccccc21 (stereo unspecified)	65.0*
CCN1CCN(C(=O)NC(C(=O)NC2C(=O)N3C(C(=O)O)=C(CSc4nnnn4C)CSC23)c2ccc(O)cc2)C(=O)C1=O (stereo unspecified)	102.3
Cc1ccc(-n2c(SCC(=O)N3CCCCC3)nc3c([nH]c4ccccc43)c2=O)cc1	96.2
CC(O)CN=c1cc(-c2ccccc2)oc2ccc(Cl)cc12 (stereo unspecified)	45.6*
Cc1nc2c3ccccc3nc(NN3C(=O)CCC3=O)n2n1	102.0
CCOc1ccc(N2CCc3c2nc2ccc(Br)cc2c3N)cc1	98.9
CC(C)(C)c1ccc(/C=C2/NC(=O)N(Cc3ccc(Br)cc3)C2=O)cc1	94.7
